Source: PubChem BioAssay
Shown are actives, neighbours in structure and some others; about 3.6% of the full set was active somewhere.
Myeloid diff MLP – induction of myeloid progenitor differentiation, primary screen, cell-based, flow cytometry, MLPCN library. 360,000 compounds, 1% hits. ER-HoxA9 myeloid progenitors, lysozyme-GFP differentiation. AID 624256, 2012. calls only at 10 µM;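 active = normalized GFP-positive differentiation at or above the plate's own cutoff, the solvent-only control mean plus 3 SD; inconclusive = no clear call, values can overlap the other calls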;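 note: cells exposed to compound for four days before flow analysis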
CRFBP-R2 block – antagonists of CRF-BP/CRF-R2 complex, primary screen, cell-based, HEK293, calcium dye fluorescence, uHTS | CRF-induced calcium fluorescence | inhibition, % at 11.8 µM | 350,000 compounds, 0.59% hits | AID 588475, 2011;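 active = inhibition of the ligand-induced calcium signal above about 50% at the single tested concentration, limit read from the data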
CendR NRP1 mod – modulators of CendR peptide binding to NRP-1, primary screen, biochemical, fluorescence polarization, uHTS | Neuropilin-1 (Homo sapiens), O14786 | FAM-RPARPAR peptide binding to NRP-1 | AID 602438, 2012 | 360,000 compounds, 0.85% hits | inhibition, % at 25 µM;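 active = inhibition or corrected inhibition above about 18%, plus a signal ratio from 0.5 to 1.5, limit read from the data, passing the limit was not always enough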
NadD inh – inhibitors of S. aureus NadD, primary screen, biochemical, colorimetric, uHTS; Nicotinate-nucleotide adenylyltransferase NadD (Staphylococcus aureus N315); purified NadD enzyme, colorimetric absorbance read-out; inhibition, % at 20 µM; 360,000 compounds, 0.78% hits; AID 602399, 2012; in the data active = inhibition above about 26%
FAS TE block – FAS thioesterase domain inhibitors, primary screen, biochemical, fluorescence intensity, uHTS; Fatty acid synthase (Homo sapiens), P49327; recombinant FAS-TE, OMFH fluorogenic substrate, fluorescence endpoint; inhibition, % at 15 µM; 360,000 compounds, 0.67% hits;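 active = compounds whose normalised, plate-corrected inhibition of enzyme fluorescence in the single-dose primary screen is 50% or more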
FAS-TE conf – FAS thioesterase domain inhibitors, confirmation, biochemical, fluorescence intensity, single concentration | shares compounds with FAS TE block | recombinant FAS-TE, OMFH fluorogenic substrate | inhibition, % at 15 µM | 2,300 compounds, 45% hits | AID 624325, 2012;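 active = compounds inhibiting the enzyme by at least 50% at 15 µM in any one of the replicates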
A number is an active result.

How did CCC(CC)C1C(C#N)=C(N)Oc2n[nH]c(C)c21 (stereo not given) do in these assays?
Myeloid diff MLP: inactive; CRFBP-R2 block: inactive; CendR NRP1 mod: inactive; NadD inh: inactive; FAS TE block: inactive

How did COc1cc(-c2nc(C(=O)NC3CCCCC3)cc3c2[nH]c2ccccc23)cc(OC)c1OC do in these assays?
Myeloid diff MLP: inactive; CRFBP-R2 block: inactive; CendR NRP1 mod: inactive; NadD inh: inactive; FAS TE block: 83.5; FAS-TE conf: inactive

Results for Cc1ccc(S(=O)(=O)N2[C@@H](c3ccc(C(C)(C)C)cc3)C(C(=O)O)=CC[C@H]2c2ccc(Cl)cc2)cc1 ?
Myeloid diff MLP: inactive; CRFBP-R2 block: inactive; CendR NRP1 mod: inactive; NadD inh: inactive; FAS TE block: 55; FAS-TE conf: 49

How did CCN(CC)C(=O)C1=C(C)N(Cc2ccc(F)cc2)C(=O)C(CC(=O)NC(c2ccccc2)c2ccccc2)C1 (stereo not given) do in these assays?
Myeloid diff MLP: inactive; CRFBP-R2 block: inactive; CendR NRP1 mod: inactive; NadD inh: inactive; FAS TE block: 54; FAS-TE conf: 31

What do the screens show for `Cc1ccc(NC(=O)C[n+]2ccn(C3=C([O-])c4ccccc4C3=O)c2)cc1`?
Myeloid diff MLP: inactive; CRFBP-R2 block: inactive; CendR NRP1 mod: inactive; NadD inh: inactive; FAS TE block: inactive

Results for CN(CC1CCCN(CCc2cccc(C(F)(F)F)c2)C1)C(=O)c1cc2ccccc2o1 (stereo not given) ?
Myeloid diff MLP: inactive; CRFBP-R2 block: inactive; CendR NRP1 mod: inactive; NadD inh: inactive; FAS TE block: inactive

What do the screens show for `O=C(NCCc1ccccc1)C1CCN(c2nc3ccccc3o2)CC1`?
Myeloid diff MLP: inactive; CRFBP-R2 block: inactive; CendR NRP1 mod: inactive; NadD inh: inactive; FAS TE block: inactive

What do the screens show for `COc1cc(C2C3CN(C)CC=C3C(C#N)=C(N)C2(C#N)C#N)ccc1OC(C)C` (stereo not given)?
Myeloid diff MLP: inactive; CRFBP-R2 block: inactive; CendR NRP1 mod: inactive; NadD inh: inactive; FAS TE block: inactive

How did CCN(CC)C(=O)C1CCCN(c2ccc([N+](=O)[O-])cc2/C=N/NC(=O)c2ccccc2)C1 (stereo not given) do in these assays?
Myeloid diff MLP: inactive; CRFBP-R2 block: inactive; CendR NRP1 mod: inactive; NadD inh: inactive; FAS TE block: 85.2; FAS-TE conf: 56.4

How did O=C(NC(=S)Nc1ccccc1N1CCCCC1)c1ccco1 do in these assays?
Myeloid diff MLP: inactive; CRFBP-R2 block: inactive; CendR NRP1 mod: inactive; NadD inh: inactive; FAS TE block: inactive

What do the screens show for `COc1cc2c(cc1NC(=O)COC(=O)[C@@H](NS(=O)(=O)c1ccccc1)C(C)C)oc1ccccc12`?
Myeloid diff MLP: inconclusive; CRFBP-R2 block: inactive; CendR NRP1 mod: inactive; NadD inh: inactive; FAS TE block: 66.9; FAS-TE conf: inactive

How did COc1ccc(N2C(=O)NC3CC2(C)Oc2ccc(Br)cc23)cc1OC (stereo not given) do in these assays?
Myeloid diff MLP: inactive; CRFBP-R2 block: inactive; CendR NRP1 mod: inactive; NadD inh: inactive; FAS TE block: 59; FAS-TE conf: 74

Results for COc1ccccc1N1CCN(c2ccc3c(c2)S(=O)(=O)c2cccc(C(=O)NCc4ccc(F)cc4)c2C3=O)CC1 ?
Myeloid diff MLP: inactive; CRFBP-R2 block: inactive; CendR NRP1 mod: inactive; NadD inh: inactive; FAS TE block: 51; FAS-TE conf: inactive

What do the screens show for `COc1ccc(NC(=O)C(=O)N/N=C/c2cc(C)n(-c3cccc(Cl)c3Cl)c2C)c(OC)c1`?
Myeloid diff MLP: inactive; CRFBP-R2 block: inactive; CendR NRP1 mod: inactive; NadD inh: 36; FAS TE block: 63; FAS-TE conf: inactive

What do the screens show for `N/C(=N\OC(=O)CCC1CCCC1)c1cccc([N+](=O)[O-])c1`?
Myeloid diff MLP: inactive; CRFBP-R2 block: inactive; CendR NRP1 mod: inactive; NadD inh: inactive; FAS TE block: 62.4; FAS-TE conf: 66.4

What do the screens show for `Cc1cccc(N2C(=O)N3[C@H](c4ccc(F)cc4)[C@@H]4C(=O)N(C5CCCCC5)C(=O)[C@@H]4[C@]3(Cc3ccc(Cl)cc3)C2=O)c1`?
Myeloid diff MLP: inactive; CRFBP-R2 block: inactive; CendR NRP1 mod: inactive; NadD inh: inactive; FAS TE block: 93; FAS-TE conf: inactive

How did O=c1oc2ccccc2cc1-c1csc(Cc2nc(-c3ccc(Cl)cc3)cs2)n1 do in these assays?
Myeloid diff MLP: inactive; CRFBP-R2 block: inactive; CendR NRP1 mod: inactive; NadD inh: inactive; FAS TE block: inactive

What do the screens show for `C=CCN1C(=O)c2ccccc2Sc2ccc(C(=O)NCCC)cc21`?
Myeloid diff MLP: inactive; CRFBP-R2 block: inactive; CendR NRP1 mod: inactive; NadD inh: inactive; FAS TE block: inactive

Results for Cc1ccc(-c2nnc(COC(=O)c3cc(=O)[nH]c4ccccc34)o2)cc1 ?
Myeloid diff MLP: inactive; CRFBP-R2 block: inactive; CendR NRP1 mod: inactive; NadD inh: inactive; FAS TE block: 66; FAS-TE conf: 49

How did C=CCC[C@H](CCCCC)OC(=O)/C=C/[C@H](O)[C@@H](O)C[C@H](O)CC=C do in these assays?
Myeloid diff MLP: inactive; CendR NRP1 mod: inactive; NadD inh: inactive; FAS TE block: inactive

How did Cc1cc(C)c(C#N)c(SCS(=O)Cc2ccc(Cl)cc2)n1 (stereo not given) do in these assays?
Myeloid diff MLP: inactive; CRFBP-R2 block: inactive; CendR NRP1 mod: inactive; NadD inh: inactive; FAS TE block: 69; FAS-TE conf: 71

What do the screens show for `Cc1ccc(/C=N/NC(=O)c2nnn(-c3nonc3N)c2-c2ccccc2)o1`?
Myeloid diff MLP: inactive; CRFBP-R2 block: inactive; CendR NRP1 mod: inactive; NadD inh: inactive; FAS TE block: inactive

What do the screens show for `Cc1ccc(C(=O)Nc2cccc(C(F)(F)F)c2)cc1Nc1ccccn1`?
Myeloid diff MLP: inconclusive; CRFBP-R2 block: inactive; CendR NRP1 mod: inactive; NadD inh: inactive; FAS TE block: inactive

How did CCOC(=O)C1(CC2CCCCO2)CCN(S(=O)(=O)c2cc(C)cs2)CC1 (stereo not given) do in these assays?
Myeloid diff MLP: inactive; CRFBP-R2 block: inactive; CendR NRP1 mod: inactive; NadD inh: inactive; FAS TE block: inactive
